Assay results: PubChem BioAssay AID2280 (The Scripps Research Institute Molecular Screening Center, 2010)
The campaign covered roughly 320,000 compounds. About 1,400 (0.44%) were called active.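 How the source made its calls: active means percent inhibition above a per-plate cutoff, the plate mean of test compounds plus 3 SD (cut at about 30% in these data); inactive means the rest.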 This excerpt belongs to a sample that is enriched for actives.

The compounds below were run against Female germline-specific tumor suppressor gld-1 (Caenorhabditis elegans) (UniProt Q17339) (assay: small molecules blocking C. elegans GLD-1 RNA recognition – biochemical, fluorescence polarization, primary screen (AID 2280;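 further: 0% = DMSO wells with GLD-1 and probe and 100% = wells lacking GLD-1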)). Details: purified GLD-1 + fluorescein TGE RNA, at 5.96 µM, stronger effect = higher value.
Sequence of Female germline-specific tumor suppressor gld-1 (Caenorhabditis elegans) (Q17339 whole entry, looked up): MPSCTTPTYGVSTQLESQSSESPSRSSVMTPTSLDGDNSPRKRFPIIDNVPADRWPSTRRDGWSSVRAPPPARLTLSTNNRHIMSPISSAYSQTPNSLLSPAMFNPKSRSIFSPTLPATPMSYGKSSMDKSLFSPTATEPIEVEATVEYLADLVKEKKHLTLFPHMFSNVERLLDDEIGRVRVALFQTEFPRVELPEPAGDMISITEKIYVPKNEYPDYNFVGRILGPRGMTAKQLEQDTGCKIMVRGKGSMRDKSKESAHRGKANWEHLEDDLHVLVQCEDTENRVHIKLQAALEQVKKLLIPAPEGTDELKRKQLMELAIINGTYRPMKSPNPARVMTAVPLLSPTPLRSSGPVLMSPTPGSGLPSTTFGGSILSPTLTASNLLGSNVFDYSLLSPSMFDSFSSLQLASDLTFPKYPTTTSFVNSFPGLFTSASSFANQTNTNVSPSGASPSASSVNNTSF
`COC(=O)c1c(NC(=O)CN2CCN(S(=O)(=O)c3ccccc3[N+](=O)[O-])CC2)sc2c1CCC(C)C2` (configuration not stated) was tested, and the inhibition was 1.69% (inactive).
`CC1CCCCC1NC(=O)COC(=O)Cc1ccc(Cl)cc1` (configuration not stated) was tested, and the inhibition was 0.1% (inactive).
In the case of `CCOc1ccc(NC(=O)c2cccc3c2C(=O)N(CC2CCCO2)C3)cc1` (configuration not stated), the inhibition is reported as 2.1% (inactive).
`Cc1cc(C)c(S(=O)(=O)N2CCCC2CNC(=O)c2ccc3c(c2)OCO3)c(C)c1` (configuration not stated) was tested, and the inhibition was -0.56% (inactive).
With `COc1cc(C(=O)N2C(=O)c3cccc(N)c3C2=O)cc(OC)c1OC` the inhibition was 10.9% (inactive).
With `CN1C(=O)c2cccc3c(N)ccc(c23)C1=O` the inhibition was 198% (active).
For `CSCCC(NS(=O)(=O)c1ccc2c(c1)oc(=O)n2C)C(=O)NCc1ccccc1` (configuration not stated), the inhibition was 4.5% (inactive).
With `Cc1ccc(O)c(NC(=O)c2cc(-c3ccco3)on2)c1` the inhibition was 1.89% (inactive).
For `CC(C)[C@H](NC(=O)N1CCn2c1nc1ccccc12)C(=O)NC1CC1`, the inhibition was -3.08% (inactive).
For `N#CCCN(C(=O)COC(=O)c1ccc2c(c1)OCCO2)c1ccccc1`, the inhibition was 0.3% (inactive).
In the case of `CCC(CO)Oc1cc(NCc2ccccc2)c2ncn(C3CCCC3)c2c1` (configuration not stated), the inhibition is reported as 5.5% (inactive).
For `CC(=O)Nc1ccccc1Sc1ccc2c3c(cccc13)C(=O)N(c1ccc(C)cc1)C2=O`, the inhibition was 0.24% (inactive).
For `COC(=O)c1cc(CNC(=O)CC(C)c2ccccc2)ccc1OC` (configuration not stated), the inhibition was 31.6% (active).
With `CCN1/C(=C\c2ccc3ccccc3[n+]2CC)Sc2cc(C)ccc21` the inhibition was 61.6% (active).
With `O=C1CCC(=O)N(c2ccccc2)N1` the inhibition was 3.62% (inactive).
With `CC/C(C)=N/Nc1nc2sc3c(c2c(=O)[nH]1)CC(C)(C)OC3` the inhibition was 62.3% (active).
`Cc1cccc(-n2ncc3c(=O)[nH]c(SCC(=O)Nc4cc(C)on4)nc32)c1` was tested, and the inhibition was 2.41% (inactive).
In the case of `COc1cc2c(cc1NC(=O)COC(=O)/C=C/c1ccccc1)oc1ccccc12`, the inhibition is reported as 1.91% (inactive).
`COc1cccc(NC(=S)N(CCc2c(C)[nH]c3ccccc23)Cc2ccco2)c1` was tested, and the inhibition was 2.83% (inactive).
For `Cc1oc2c(c1C(=O)N1CCOCC1)C(=O)c1ccccc1C2=O`, the inhibition was -4.37% (inactive).
For `O=C(COC(=O)c1ccc(F)cc1)Nc1ccc2c(c1)OCO2`, the inhibition was 0.03% (inactive).
With `C=CC[n+]1c(-c2ccc(C)cc2)csc1NNC(=O)Nc1ccccc1` the inhibition was -11.8% (inactive).
`CC(=O)N/C(=N/c1nc(C)cc(C)n1)Nc1ccc(F)cc1F` was tested, and the inhibition was -1.91% (inactive).
`CCOc1ccc(CNC(=O)C2CCC(=O)N2C2CCCC2)cc1OC` (configuration not stated) was tested, and the inhibition was 7.99% (inactive).
For `N#C/C(=C\c1ccccc1C(F)(F)F)C(=O)Nc1ccccc1F`, the inhibition was 0.78% (inactive).
For `O=S(=O)(c1ccc(Cl)s1)N1CCC2(CC1)OCCO2`, the inhibition was -2.17% (inactive).
In the case of `CCOC(=O)Cc1csc(SCC(=O)NC(C)C23CC4CC(CC(C4)C2)C3)n1` (configuration not stated), the inhibition is reported as -5.16% (inactive).
With `CCOCCOCCC(C(=O)O)P(=O)(c1ccccc1)c1ccccc1` (configuration not stated) the inhibition was 6.44% (inactive).
For `Cc1ccc2nc(N3C(=O)C(O)=C(C(=O)c4ccco4)C3c3cccc(O)c3)sc2c1` (configuration not stated), the inhibition was 0.27% (inactive).
In the case of `CCCCC1=CC2=CC(=O)C(C)(OC(=O)CC)C(=O)C2=CN1CCCOC(C)C` (configuration not stated), the inhibition is reported as 22.9% (inactive).
With `CCOc1ccc(C(=O)NC2CCN(C(=O)Nc3ccccc3OC)CC2)cc1` the inhibition was 0.46% (inactive).
For `CN1c2ccc(C=O)c3c(C=O)ccc(c23)N(C)C1(C)C`, the inhibition was 134% (active).
`Cc1ccc(/C=N/NC(=O)CSc2nc3ccccc3o2)cc1` was tested, and the inhibition was 13.4% (inactive).
`COc1ccc(N2C(=O)c3cccc4cccc(c34)C2=O)nn1` was tested, and the inhibition was 13.5% (inactive).
For `O=C(O)c1ccc2c3c(cccc13)C(=O)N(OS(=O)(=O)c1ccccc1)C2=O`, the inhibition was 13.8% (inactive).
`C[C@H](CO)N1C[C@H](C)[C@@H](CN(C)Cc2ccc(-c3ccccc3)cc2)Oc2ccc(NC(=O)Cn3cnnn3)cc2C1=O` was tested, and the inhibition was 2.45% (inactive).
With `Nc1nonc1-c1nc2ccccc2n1Cc1ccc(F)cc1` the inhibition was 1.28% (inactive).
With `O=C(NC1CCCC1)C(=O)c1c[nH]c2ccccc12` the inhibition was 6.85% (inactive).
With `COc1ccc(C2=CC(c3cccc(OC)c3)n3nnnc3N2)cc1` (configuration not stated) the inhibition was 14.6% (inactive).
For `CNC(=S)NNC(=O)c1oc2nc(-c3ccccc3)cc(-c3ccco3)c2c1N`, the inhibition was 38.9% (active).
`O=C(NCC(c1cccs1)N1CCOCC1)c1cc(Cl)ccc1[N+](=O)[O-]` (configuration not stated) was tested, and the inhibition was 1.88% (inactive).
In the case of `CCOc1ccc2nc(N3CCCN(C(=O)Nc4ccccc4C)CC3)c(C#N)cc2c1`, the inhibition is reported as 42% (active).
With `N#C/C(=C(\O)C(F)(F)F)c1nnc2n1CCCCC2` the inhibition was 51.1% (active).
In the case of `C=CCSc1nnc2c(n1)-c1cccc3cccc-2c13`, the inhibition is reported as -2.48% (inactive).
For `C=CCOc1cccc(C2C(C(=O)c3ccc(C)o3)=C(O)C(=O)N2CCCn2ccnc2)c1` (configuration not stated), the inhibition was 5.89% (inactive).
For `CC(C)(C)OC(=O)NCCCC1=CC2=CC(=O)C(C)(OC(=O)c3ccco3)C(=O)C2=CO1` (configuration not stated), the inhibition was 86.5% (active).
With `Cc1[nH]c2ccccc2c1CCN(Cc1cccs1)C(=S)NC(C)(C)C` the inhibition was 5.63% (inactive).
`CC[C@]1(O)C[C@@H]2CN(CCc3c([nH]c4ccccc34)[C@@](C(=O)OC)(c3cc4c(cc3OC)N(C)[C@H]3[C@@](O)(C(=O)OC)[C@H](OC(C)=O)[C@]5(CC)C=CCN6CC[C@]43[C@@H]65)C2)C1` was tested, and the inhibition was 35.9% (active).
In the case of `COC(=O)CN1C(=O)N/C(=C/c2ccc(OC)c(C)c2OC)C1=O`, the inhibition is reported as 9.69% (inactive).
For `COCCn1c(SCC(=O)N2CCCCCC2)nc2c(c1=O)SCC2`, the inhibition was -2.72% (inactive).
With `C[C@H]1CN([C@@H](C)CO)C(=O)Cc2cc(NS(C)(=O)=O)ccc2O[C@@H]1CN(C)CC1CC1` the inhibition was 0.15% (inactive).
With `O=C(COC(=O)CSc1ccccc1)Nc1ccc(F)cc1F` the inhibition was -2.02% (inactive).
`Nc1ccc2nc3c(=O)[nH]c(=S)[nH]c3nc2c1` was tested, and the inhibition was 172% (active).
For `CN(CCOc1ccccc1)C(=O)c1cc(-c2ccco2)nc2ccccc12`, the inhibition was 44.1% (active).
In the case of `COc1ccc(C(C)=O)cc1COC(=O)Cn1cnc2ccccc2c1=O`, the inhibition is reported as -1.6% (inactive).
For `O=C(COC(=O)C1CC2CCCC(C1)C2=O)NC(=O)c1ccccc1` (configuration not stated), the inhibition was 0.04% (inactive).
For `CNC(=O)c1cccc2nc3ccccc3nc12`, the inhibition was 3% (inactive).
For `CC1CCN(c2c(NCc3ccc(C(=O)NCc4ccccc4)cc3)c(=O)c2=O)CC1`, the inhibition was -1.64% (inactive).
In the case of `C=CCN(Cc1nc(-c2cc(OC)c3c(c2)OCO3)oc1C)C1CCS(=O)(=O)C1` (configuration not stated), the inhibition is reported as 3% (inactive).
For `CC(=O)c1nnn(-c2ccc(Cl)cc2C#N)c1C`, the inhibition was 2.27% (inactive).
With `Cc1nn(C)cc1C(=O)c1ccccc1` the inhibition was 1.39% (inactive).
In the case of `O=C(C1=C(O)C(=O)N(Cc2ccccc2)C1c1cccnc1)c1ccco1` (configuration not stated), the inhibition is reported as -1.41% (inactive).
`O=C1N=C2SCCN2/C1=C\c1c(Cl)cccc1Cl` was tested, and the inhibition was 3.87% (inactive).
With `COc1ccc(C2C=C(c3ccc(Br)cc3)Nc3nc(NS(C)(=O)=O)nn32)cc1` (configuration not stated) the inhibition was 155% (active).
With `COc1ccccc1C(=O)N(C1=NC(C)CS1)c1ccc(Cl)cc1` (configuration not stated) the inhibition was 5.47% (inactive).
In the case of `COc1ccc(CCNS(=O)(=O)c2cc3c(cc2C)NC(=O)CO3)cc1OC`, the inhibition is reported as 5.55% (inactive).
For `Cc1ccc(S(=O)(=O)C(C#N)c2nc3ccccc3nc2N2CCCC2)cc1C` (configuration not stated), the inhibition was 54.9% (active).
In the case of `Cc1cc(C)n(-c2nc(O)cc(=O)[nH]2)n1`, the inhibition is reported as 4.97% (inactive).
With `Cc1cc(C)c(S(=O)(=O)c2cc(F)ccc2C)c(=O)[nH]1` the inhibition was -0.88% (inactive).
For `COC(=O)c1ccc(CNC(=O)C2CCC(=O)N(Cc3ccccn3)C2)cc1` (configuration not stated), the inhibition was 0.64% (inactive).
`C=CCC(NC(=O)Cc1ccccc1)C(=O)NCCC` (configuration not stated) was tested, and the inhibition was -2.12% (inactive).
With `CC1CN(C(=O)CCC(=O)NCCCN2CCC(Cc3ccccc3)CC2)c2cc(Cl)ccc2O1` (configuration not stated) the inhibition was 5.77% (inactive).
For `O=C(Cn1cnc2ccccc21)Nc1ccccc1-c1ccccc1`, the inhibition was 1.53% (inactive).
In the case of `CSc1c(SCc2ccccc2)cnn(Cc2ccccc2)c1=O`, the inhibition is reported as 140% (active).
`CCOc1ccc(N2CC(C(=O)NCCN3C(=O)S/C(=C\c4cccnc4)C3=O)CC2=O)cc1` (configuration not stated) was tested, and the inhibition was -0.09% (inactive).
`COc1cccc(NC(=O)CN(C)CC(=O)c2c(N)n(Cc3ccccc3)c(=O)n(C)c2=O)c1` was tested, and the inhibition was 3.38% (inactive).
With `Cn1cnnc1SCc1nnc(-c2ccccc2Br)o1` the inhibition was -10.8% (inactive).
For `N#C/C(=C(\O)CCl)c1nnc2n1CCCCC2`, the inhibition was -10.3% (inactive).
In the case of `COc1cc2c(-c3ccc4c(c3)OCO4)c(-c3ccsc3)oc(=O)c2cc1OC`, the inhibition is reported as 0.87% (inactive).
`O=c1[nH]c(=O)c2nc3ccccc3nc2[nH]1` was tested, and the inhibition was 48.7% (active).
For `CN(Cc1ccc(F)cc1)C(=O)CN1C(=O)c2ccccc2S1(=O)=O`, the inhibition was -0.45% (inactive).
For `C=CCSc1nc2c(c(=O)[nH]c(=O)n2C)n1Cc1ccccc1`, the inhibition was -0.99% (inactive).
`CCC(=O)Nc1ccc(S(=O)(=O)Nc2c(NC)c3ccccc3oc2=O)cc1` was tested, and the inhibition was 0.71% (inactive).
For `COc1cccc(Nc2ncccc2C(=O)O)c1`, the inhibition was 3.26% (inactive).
For `COc1cc(NC(=O)COC(=O)c2ccc([N+](=O)[O-])s2)cc(OC)c1OC`, the inhibition was 4.4% (inactive).
For `Cc1ccc(S(=O)(=O)Nc2nc(CN3CCOCC3)nc3sc(C)c(C)c23)cc1`, the inhibition was -15.1% (inactive).
In the case of `CC(C)OC(=O)CN1C(=O)C(=O)c2ccccc21`, the inhibition is reported as -0.34% (inactive).
